Inconclusive results are not listed. Activity calls are given as the source filed them. Unless noted, calls come from the whole dose curve; as a rule, active = well fitted curve in the direction sought with a large enough effect; inconclusive = small, poorly fitted or top-dose-only effect, or another doubt; inactive = no such curve, though single readings can be large; an effect the other way counts as inactive or inconclusive.
Columns and labels:
[1] = Cell Viability - BJ (AID 421; calls by dose curve;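 note: potency is the fitted concentration of half-maximal effect; cells exposed to compound for 40 hours at 37 °C before readout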); conditions: BJ fibroblast viability, qHTS
How it was run: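 Normal human BJ foreskin fibroblasts, 1500/well in complete medium, treated 40 hr at 37 °C. Cellular ATP by CellTiter-Glo luminescence; normalized to DMSO and 100 uM tamoxifen, AC50 from Hill fit.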

[2] = Cell Viability - Jurkat (AID 426;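 active = dose-dependent loss of cell ATP signal giving a full or clear fitted curve, ranked by lower potency value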; note: potency is the fitted concentration of half-maximal effect); conditions: qHTS
How it was run: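 Jurkat (Clone E6-1) cells, 5000/well in complete medium, exposed to compounds for 40 hr at 37C; intracellular ATP measured by CellTiter-Glo luminescence after 20 min at room temperature. AC50 from Hill fits.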

[3] = Cell Viability - Hek293 (AID 427;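 active = compounds whose dose-response curve shows a full or clear partial loss of cell viability, called from curve shape rather than a numeric limit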;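 note: potency is the fitted concentration of half-maximal effect; cells exposed to compound for 40 hours at 37 °C before reading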); conditions: qHTS
How it was run: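 HEK293 cells in complete medium were exposed to compound for 40 hr at 37 °C, then cellular ATP was read by CellTiter-Glo luminescence. Data were normalized to DMSO (basal) and 100 uM tamoxifen (100% inhibition), and AC50 came from Hill fits.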

[4] = Cell Viability - HepG2 (AID 433; calls by dose curve;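 note: potency is the fitted concentration of half-maximal effect; potency for ATP loss meaning cytotoxicity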); conditions: qHTS
How it was run: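 Cytotoxicity is scored as loss of intracellular ATP in HepG2 cells exposed to compounds for 40 h. Concentration-response curves, normalized to DMSO and 100 uM tamoxifen, give AC50 values.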

[5] = Cell Viability - MRC5 (AID 434; calls by dose curve;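 note: potency is the fitted concentration of half-maximal effect; potency reflects cytotoxicity seen as loss of intracellular ATP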); conditions: MRC5 lung fibroblast viability, qHTS
How it was run: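 MRC5 normal human lung fibroblasts, 1500 cells/well, exposed to compound for 40 hr at 37 C. Cellular ATP was read by CellTiter-Glo luminescence; data normalized to DMSO and 100 uM tamoxifen, with AC50 from Hill fits.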

[6] = Cell Viability - SK-N-SH (AID 435; calls by dose curve;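 note: potency is the fitted concentration of half-maximal effect; compound exposure lasted 40 h at 37 °C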); conditions: SK-N-SH neuroblastoma cell viability qHTS
How it was run: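 Cells seeded at 1500 per well and incubated 5 hr at 37 °C. Compound added, then 40 hr at 37 °C. CellTiter-Glo added, 20 min at room temperature, luminescence read.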

[7] = target: Mitogen-activated protein kinase 10 (Mus musculus) (UniProt Q61831); experiment: JNK3 AlphaScreen Assay (AID 530; active = well fitted curve in either direction with a large enough effect, not every such curve was filed as active;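 note: kinase came from lysate of stimulated human HepG2 cells; signal reports phosphorylation of biotinylated GST-cJun 1-79 at Ser73 with 10 µM ATP; series mostly up to about 57 µM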)
How it was run: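 Pre-activated (IL-1β/TNFα) JNK3 in HepG2 lysates phosphorylates biotin-GST-cJun(1-79), 10 uM ATP; anti-phospho-cJun(Ser73) AlphaScreen read at room temperature, pH 7.6 Tris buffer. Compounds pre-incubated 15 min as titrations.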

[8] = Cell Viability - N2a (AID 540); note: nearly all actives have a fitted effect of over 45% in size
How it was run: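 Mouse neuroblastoma N2a cells, 1500/well, exposed to compounds 40 h at 37 °C in complete medium. Viability measured as cellular ATP by CellTiter-Glo luminescence; AC50 from Hill fits of concentration-response.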

[9] = Cell Viability - HUV-EC-C (AID 542); note: nearly all actives have a fitted effect of over 35% in size
How it was run: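 HUV-EC-C human vascular endothelial cells, 1000/well, exposed to compound for 40 hr at 37 °C in complete medium. Intracellular ATP was read by CellTiter-Glo luminescence. AC50 came from Hill-equation fits of concentration-response data.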

[10] = Cell Viability - H-4-II-E (AID 543); note: nearly all actives have a fitted effect of over 35% in size
How it was run: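 Rat hepatoma H-4-II-E cells, 1500 per well, treated 40 h at 37 °C in complete medium. Cellular ATP read by CellTiter-Glo luminescence; AC50 from Hill fits of concentration-response.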

[11] = Cell Viability - SH-SY5Y (AID 544); note: nearly all actives have a fitted effect of over 55% in size
How it was run: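 SH-SY5Y human neuroblastoma cells (1500/well) incubated 5 h, then compound-treated 40 h at 37 °C in complete medium. Viability read as intracellular ATP by CellTiter-Glo luminescence after 20 min; AC50 from Hill-equation fits of qHTS concentration-response.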

[12] = Cell Viability - Renal Proximal Tubule (AID 545); note: nearly all actives have a fitted effect of over 40% in size
How it was run: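 Cytotoxicity is scored as a concentration-dependent drop in cellular ATP in primary rat renal proximal tubule cells exposed for 40 hr. AC50 derives from Hill modelling.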

[13] = Cell Viability - Mesenchymal (AID 546);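 note: cells exposed to compound for 40 hours before reading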
How it was run: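 Human kidney mesenchymal cells from normal renal glomeruli, 1000 cells/well, rested 5 hr at 37 °C, then treated 40 hr at 37 °C in complete medium. Cellular ATP read by CellTiter-Glo luminescence; AC50 from Hill-equation fits.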

[14] = Cellular Toxicity (caspase-3) HepG2 (AID 654);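 note: cells exposed to compound for 16 hours before reading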
How it was run: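 HepG2 cells (1500/well) were treated 16 h at 37 °C in complete medium, then caspase 3/7 activity was read by Caspase-Glo luminescence. Data were normalized to DMSO and 100 uM tamoxifen; AC50 came from Hill-equation fits of qHTS concentration-response.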

[15] = Cellular Toxicity (caspase-3) Jurkat (AID 655);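 note: cells exposed to compound for 16 h at 37 °C before reading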
How it was run: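 Caspase 3/7 activation is scored as increased luminescence in Jurkat cells cultured with compound for 16 hours in complete medium. AC50 values come from Hill fits of qHTS concentration-response data normalized to DMSO and 100 uM tamoxifen controls.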

[16] = Cellular Toxicity (caspase-3) HUV-EC-C (AID 656)
How it was run: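 Read-out: luminescence proportional to caspase 3/7 activity, measured 20 min after adding Caspase-Glo 3/7 reagent. Cells (HUV-EC-C) had received compound for 16 hr at 37°C. Increases relative to DMSO and 100 uM tamoxifen gave concentration-response AC50 values.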

[17] = Cellular Toxicity (caspase-3) SHSY5Y (AID 657)
How it was run: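 Cells plated and incubated 5 h at 37 °C, dosed over a concentration range, incubated 16 h, then given Caspase-Glo 3/7 reagent for 1 h at room temperature before luminescence reading. Staurosporine (10 uM) defined full stimulation.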

[18] = Cellular Toxicity (caspase-3) BJ (AID 658)
How it was run: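 BJ human foreskin fibroblasts, 1000 cells/well, treated 16 hours at 37 °C in complete medium; caspase 3/7 activity by Caspase-Glo luminescence after 1 hr at room temperature. Normalized to DMSO and 10 uM staurosporine; AC50 from Hill fits.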

[19] = Cellular Toxicity (caspase-3) MRC-5 (AID 659)
How it was run: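 MRC-5 human normal lung fibroblasts, 1500 cells/well, treated 16 h at 37 °C in complete medium. Caspase 3/7 measured by Caspase-Glo luminescence after 1 h at room temperature. Normalized to DMSO and 10 uM staurosporine; AC50 from Hill fit.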

[20] = Cellular Toxicity (caspase-3) Mesangial (AID 660)
How it was run: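 Human renal glomerular mesangial cells, 1000/well, 5 h at 37 C before 16 h compound treatment. Caspase-Glo 3/7 luminescence after 20 min; normalized to DMSO and 100 uM tamoxifen, AC50 from Hill fit.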

[21] = Cellular Toxicity (caspase-3) SK-N-SH (AID 661)
How it was run: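 Human SK-N-SH neuroblastoma cells, 1500/well, were exposed to compounds for 16 hours at 37 °C. Caspase-Glo 3/7 luminescence was normalized to DMSO (basal) and 10 uM staurosporine (100%), and AC50 came from a Hill fit.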

[22] = Cellular Toxicity (caspase-3) H-4-II-E (AID 663);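 note: cells exposed to compound for 16 hr before readout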
How it was run: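 Rat hepatoma H-4-II-E cells (1500/well) plated 5 hr, then exposed to compound titrations for 16 hr at 37 °C. Caspase-Glo 3/7 luminescence read after 20 min at RT; data normalized to DMSO and 100 uM tamoxifen, AC50 from Hill fits.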

Measured: Potency

C[C@@H]1[C@H](O)[C@@H](C)/C=C/C=C/C=C/C=C/C=C/C=C/C=C/[C@H](O[C@@H]2O[C@H](C)[C@@H](O)[C@H](N)[C@@H]2O)C[C@@H]2O[C@](O)(C[C@@H](O)C[C@@H](O)[C@H](O)CC[C@@H](O)C[C@@H](O)CC(=O)O[C@H]1C)C[C@H](O)[C@H]2C(=O)O
inactive: [1] > 92 µM | [2] > 92 µM | [3] > 92 µM | [4] > 92 µM | [5] > 92 µM | [6] > 92 µM | [7] | [8] | [9] | [10] | [11] | [12] | [13] | [14] | [15] | [16] | [17] | [18] | [19] | [20] | [21] | [22]

Reference: PubChem BioAssay (NCATS)
